Consider 20 compounds from PubChem BioAssay.

Assay [1] in a line: antimalarial activity against Dd2 strain (AID 2302;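 active means growth inhibition above 50% at the single 2 µM test dose, taken to imply half-maximal potency below 2 µM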;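 further: 0% = DMSO untreated growth and 100% = chloroquine plus artemisinin killed control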). The conditions noted are these: P. falciparum Dd2 in RBCs, LDH growth readout, 72 h; at 2 µM; stronger effect = higher value.
A short description of assay [2]: HepG2 cytotoxicity, primary screen, cytotoxicity control for P. falciparum antimalarial project, cell-based, ATP luminescence (AID 2303;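 active means inhibition above 50%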;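 further: 0% = DMSO wells and 100% = digitonin-killed cells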). The conditions noted are these: HepG2 viability, 24-48 h, at 10 µM, stronger effect = higher value.
The target in assay [3] is L-lactate dehydrogenase (Plasmodium falciparum (isolate CDC / Honduras)) (UniProt Q27743). Put plainly: PfLDH activity inhibition – cell lysate, 3D7 strain, counter-screen for P. falciparum growth inhibition project (AID 2304).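 Further: 0% = vehicle and 100% = reference inhibitor.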 The conditions noted are these: P. falciparum 3D7 crude extract, LDH APAD/NBT absorbance; at 2 µM; stronger effect = higher value.
A short description of assay [4]: inhibition of 3D7 malaria parasite growth – strain 3D7 (AID 2306).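 Further: 0% = DMSO wells and 100% = chloroquine plus artemisinin control wells.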 The conditions noted are these: P. falciparum 3D7 erythrocytic growth, LDH absorbance, 72 h; at 2 µM; stronger effect = higher value.
Assay [5] concerns the target Calcium-dependent protein kinase 1 (Plasmodium falciparum (isolate 3D7)) (UniProt P62344). Put plainly: PfCDPK1 kinase inhibitors, biochemical, TCAMS library (AID 1159585; cut-off not given, nearly all actives have IC50 up to about 0.98 µM;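 further: inhibitors leave more ATP so luminescence rises with inhibition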). The conditions noted are these: recombinant PfCDPK1, Kinase-Glo ATP depletion luminescence.
In assay [6] the target is Plasmodium falciparum protein kinase 6 (PK6, PF3D7_1337100) (UniProt Q8IDW1). Put plainly: PfPK6 kinase inhibitors, biochemical, TCAMS library (AID 1159586). The conditions noted are these: recombinant PfPK6, Kinase-Glo ATP depletion luminescence.
In assay [7] the target is Protein kinase 7 (PK7), Plasmodium falciparum 3D7 (PF3D7_0213400) (UniProt Q7YTF7). Put plainly: inhibition of Plasmodium PK7 catalytic activity – biochemical, TCAMS antimalarial set, Kinase-Glo luminescence (AID 1159587). The conditions noted are these: recombinant PfPK7, Kinase-Glo ATP depletion luminescence.
Assay [8] concerns the target Calcium-dependent protein kinase 4 (Plasmodium falciparum (isolate 3D7)) (UniProt Q8IBS5). As to the kind of experiment: PfCDPK4 kinase inhibitors, biochemical, TCAMS library (AID 1159588; cut-off not given, nearly all actives have IC50 up to about 0.91 µM). The conditions noted are these: recombinant PfCDPK4, Kinase-Glo ATP depletion luminescence.

Values without a mark were called inactive. For some of these results: Results with a measured potency or affinity are listed apart. The source made the active and inactive calls. Unless noted, how the calls were made is not given here.

Plasmodium falciparum protein kinase 6 (PK6, PF3D7_1337100), sequence (Q8IDW1 1-305): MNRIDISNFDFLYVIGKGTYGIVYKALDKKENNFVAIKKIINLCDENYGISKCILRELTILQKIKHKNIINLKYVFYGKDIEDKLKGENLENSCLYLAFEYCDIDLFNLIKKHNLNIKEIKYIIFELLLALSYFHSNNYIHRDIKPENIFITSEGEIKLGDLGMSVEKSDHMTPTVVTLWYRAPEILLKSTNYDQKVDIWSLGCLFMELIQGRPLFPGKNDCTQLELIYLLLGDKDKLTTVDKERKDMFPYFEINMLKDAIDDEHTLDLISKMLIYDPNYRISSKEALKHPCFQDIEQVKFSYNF
Protein kinase 7 (PK7), Plasmodium falciparum 3D7 (PF3D7_0213400), sequence (Q7YTF7 1-343): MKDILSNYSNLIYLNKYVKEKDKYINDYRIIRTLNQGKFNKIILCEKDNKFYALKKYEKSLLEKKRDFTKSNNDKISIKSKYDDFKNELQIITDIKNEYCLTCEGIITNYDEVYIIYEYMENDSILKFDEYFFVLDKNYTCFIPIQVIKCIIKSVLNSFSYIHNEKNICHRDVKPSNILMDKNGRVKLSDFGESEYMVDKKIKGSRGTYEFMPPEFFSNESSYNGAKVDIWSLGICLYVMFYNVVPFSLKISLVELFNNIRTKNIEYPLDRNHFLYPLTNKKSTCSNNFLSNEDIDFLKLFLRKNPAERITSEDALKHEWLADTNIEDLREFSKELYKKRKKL
Calcium-dependent protein kinase 4 (Plasmodium falciparum (isolate 3D7)), sequence (Q8IBS5 whole entry, looked up): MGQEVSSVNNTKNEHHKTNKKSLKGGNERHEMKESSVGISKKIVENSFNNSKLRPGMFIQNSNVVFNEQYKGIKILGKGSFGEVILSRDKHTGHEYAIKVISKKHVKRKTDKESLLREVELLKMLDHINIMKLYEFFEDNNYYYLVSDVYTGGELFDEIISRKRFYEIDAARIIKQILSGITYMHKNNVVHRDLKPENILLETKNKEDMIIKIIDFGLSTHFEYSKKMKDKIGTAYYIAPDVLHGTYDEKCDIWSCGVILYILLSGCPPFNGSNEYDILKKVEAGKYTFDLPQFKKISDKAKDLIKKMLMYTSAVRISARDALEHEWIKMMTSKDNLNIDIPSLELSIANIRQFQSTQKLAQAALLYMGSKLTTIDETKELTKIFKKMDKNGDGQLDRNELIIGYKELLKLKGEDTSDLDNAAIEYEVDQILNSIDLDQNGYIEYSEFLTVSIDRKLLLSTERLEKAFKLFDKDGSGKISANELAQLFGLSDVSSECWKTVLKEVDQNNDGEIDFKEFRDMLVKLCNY
L-lactate dehydrogenase (Plasmodium falciparum (isolate CDC / Honduras)), sequence (Q27743 whole entry, looked up): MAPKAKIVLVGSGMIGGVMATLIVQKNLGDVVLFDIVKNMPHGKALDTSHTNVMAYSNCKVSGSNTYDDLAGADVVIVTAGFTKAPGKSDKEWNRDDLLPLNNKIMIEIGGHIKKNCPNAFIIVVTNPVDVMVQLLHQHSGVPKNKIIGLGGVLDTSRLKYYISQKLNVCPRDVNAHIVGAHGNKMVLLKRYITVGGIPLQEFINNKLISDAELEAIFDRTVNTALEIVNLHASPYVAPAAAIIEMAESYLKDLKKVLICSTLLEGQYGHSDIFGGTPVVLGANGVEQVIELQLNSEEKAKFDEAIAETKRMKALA
Calcium-dependent protein kinase 1 (Plasmodium falciparum (isolate 3D7)), sequence (P62344 whole entry, looked up): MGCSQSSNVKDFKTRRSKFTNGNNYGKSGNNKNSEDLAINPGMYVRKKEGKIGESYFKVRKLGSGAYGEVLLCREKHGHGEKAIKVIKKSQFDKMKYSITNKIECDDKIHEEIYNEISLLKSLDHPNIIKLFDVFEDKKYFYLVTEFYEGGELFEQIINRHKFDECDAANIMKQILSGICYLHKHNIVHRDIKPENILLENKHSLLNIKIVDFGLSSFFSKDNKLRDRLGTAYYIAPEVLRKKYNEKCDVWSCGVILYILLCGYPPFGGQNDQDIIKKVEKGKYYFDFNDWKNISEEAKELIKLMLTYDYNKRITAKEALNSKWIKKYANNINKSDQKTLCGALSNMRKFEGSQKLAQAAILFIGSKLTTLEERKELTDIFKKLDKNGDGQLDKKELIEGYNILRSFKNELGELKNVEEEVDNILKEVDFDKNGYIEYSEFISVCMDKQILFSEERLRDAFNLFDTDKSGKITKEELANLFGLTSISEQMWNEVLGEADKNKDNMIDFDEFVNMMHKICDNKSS

For the compound `CC(=O)N(Cc1cccc(-c2cccc(CNCc3ccc4c(c3)OCO4)c2)c1)C1CCN(Cc2ccccc2)CC1`, the growth inhibition in assay [1] is 21%; in assay [4], 95% (active). For the same compound, the inhibition in assay [2] is 16%; in assay [3] it was -5%. Further, the outcome in assay [5], in assay [6], in assay [7] and in assay [8] was inactive.
Take `Cc1[nH]c2ccccc2c1C1=CCN(CCCCC2(C)C(=O)Nc3ccccc32)CC1` (stereo not given): the figures for the growth inhibition in assay [1] and in assay [4] were 89% (active) and 94% (active), respectively. Further, the inhibition in assay [2] is 8%; in assay [3], -4%. In addition, the result in assay [5], in assay [6], in assay [7] and in assay [8] was inactive.
On to `CCCN(CC(=O)NCCc1ccccc1)c1ccc(C#N)c2ccccc12`, for which the growth inhibition in assay [1] is 39%; in assay [4] it was 92% (active). Further, the figures for the inhibition in assay [2] and in assay [3] were 8% and -5%, respectively. Besides, the outcome in assay [5], in assay [6], in assay [7] and in assay [8] was inactive.
Turning to `COc1ccc(C(=O)[C@H]2C[C@@H]2CN2CC=C(c3c[nH]c4ccc(OC)nc34)CC2)cc1`, the figures for the growth inhibition in assay [1] and in assay [4] were 91% (active) and 98% (active), respectively. The values for the inhibition in assay [2] and in assay [3] were 8% and -3%, respectively. The result in assay [5], in assay [6], in assay [7] and in assay [8] was inactive.
Regarding `CC[C@H]1CN2CCc3cc(OC)c(OC)cc3[C@@H]2C[C@@H]1C[C@H]1NCCc2c1cc(OC)c(O)c2Cl`, the growth inhibition was 101% (active) in assay [1] and 100% (active) in assay [4]. Also, the inhibition in assay [2] was 51% (active); in assay [3] it was 2%. Also, the result in assay [5], in assay [6], in assay [7] and in assay [8] was inactive.
For `CCOc1ccc(Br)cc1/C=C/C(=O)Nc1ccc2c(c1)[C@@H]1CC[C@H]2N1C`, the growth inhibition was 26% in assay [1] and 89% (active) in assay [4]. In addition, the figures for the inhibition in assay [2] and in assay [3] were 60% (active) and -2%, respectively. For the same compound, the outcome in assay [5], in assay [6], in assay [7] and in assay [8] was inactive.
Take `COc1ccc(CCNCc2ccc3c(C)cc(N)nc3c2)cc1`: the growth inhibition in assay [1] was 69% (active); in assay [4], 101% (active). In addition, the values for the inhibition in assay [2] and in assay [3] were 12% and 0%, respectively. The outcome in assay [5], in assay [6], in assay [7] and in assay [8] was inactive.
Consider `C=CCOc1ccccc1CNCC(O)c1cccc(C(F)(F)F)c1` (stereo not given), for which the growth inhibition in assay [1] is 98% (active); in assay [4], 99% (active). In addition, the figures for the inhibition in assay [2] and in assay [3] were 10% and -1%, respectively. For the same compound, the result in assay [5], in assay [6], in assay [7] and in assay [8] was inactive.
On to `O=C(/C=C/c1cccs1)NC1CCC(CN2CCC(c3c[nH]c4ccccc34)CC2)CC1` (stereo not given), for which the growth inhibition in assay [1] is 29%; in assay [4], 82% (active). Also, the inhibition in assay [2] is 33%; in assay [3], -1%. Also, the outcome in assay [5], in assay [6], in assay [7] and in assay [8] was inactive.
Consider `CN(c1cc(NC(=O)c2ccc(F)cc2)ccn1)C1CCN(Cc2ccc(C#N)cc2)CC1`, for which the figures for the growth inhibition in assay [1] and in assay [4] were 54% (active) and 87% (active), respectively. In addition, the inhibition in assay [2] was 13%; in assay [3] it was 2%. Besides, the result in assay [5], in assay [6], in assay [7] and in assay [8] was inactive.
With `O=C(Nc1ccc(Oc2ccccc2)cc1)N1CCC(CN2CCC(c3c[nH]c4ccccc34)CC2)CC1`, the results for the growth inhibition in assay [1] and in assay [4] were 59% (active) and 100% (active), respectively. Moreover, the inhibition in assay [2] is 53% (active); in assay [3], -1%. In addition, the outcome in assay [5], in assay [6], in assay [7] and in assay [8] was inactive.
Take `CC(Cc1ccc(OCc2ccccc2)c(Cl)c1)NCC(O)c1cccc(C(F)(F)F)c1` (stereo not given): the growth inhibition in assay [1] is 95% (active); in assay [4] it was 97% (active). In addition, the inhibition is -2% in assay [2] and -4% in assay [3]. The result in assay [5], in assay [6], in assay [7] and in assay [8] was inactive.
`CC(Cc1ccc(OCCOc2ccccc2)cc1)NCC(O)c1cccc(Cl)c1` (stereo not given): the growth inhibition in assay [1] and in assay [4] was 99% (active) each time. Besides, the inhibition in assay [2] was 12%; in assay [3] it was 1%. The result in assay [5], in assay [6], in assay [7] and in assay [8] was inactive.
For the compound `CN(C)c1cccc(CCNCCc2c[nH]c3ccc(Cl)cc23)c1`, the growth inhibition is 75% (active) in assay [1] and 94% (active) in assay [4]. Further, the inhibition in assay [2] is 19%; in assay [3], -6%. Also, the outcome in assay [5], in assay [6], in assay [7] and in assay [8] was inactive.
With `O=C(/C=C/c1ccccc1Cl)NC1CCC(CN2[C@@H]3CC[C@H]2CC(c2c[nH]c4ccccc24)C3)CC1` (stereo not given in full), the growth inhibition in assay [1] is 98% (active); in assay [4], 102% (active). The inhibition is 56% (active) in assay [2] and 3% in assay [3]. The result in assay [5], in assay [6], in assay [7] and in assay [8] was inactive.
Take `Cc1[nH]c2cc(Cl)ccc2c1C1=CCN(CCN2CCOc3c(Br)cccc3C2=O)CC1`: the figures for the growth inhibition in assay [1] and in assay [4] were 58% (active) and 90% (active), respectively. Moreover, the inhibition is 1% in assay [2] and 4% in assay [3]. Further, the outcome in assay [5], in assay [6], in assay [7] and in assay [8] was inactive.
Take `NC(=O)CN1CC=C(c2c[nH]c3ccc(Br)cc23)CC1`: the growth inhibition is 0% in assay [1] and 83% (active) in assay [4]. Further, the inhibition in assay [2] is 30%; in assay [3], -12%. Besides, the result in assay [5], in assay [6], in assay [7] and in assay [8] was inactive.
As for `COc1ccc(NC(=S)NC(NC(=O)CF)C(Cl)(Cl)Cl)cc1[N+](=O)[O-]` (stereo not given), the growth inhibition in assay [1] was -4%; in assay [4], 97% (active). For the same compound, the inhibition is 66% (active) in assay [2] and 0% in assay [3]. Also, the result in assay [5], in assay [6], in assay [7] and in assay [8] was inactive.
Turning to `CC[C@H]1CN2CC[C@H]1C[C@H]2[C@H](O)c1cc(-c2ccc(F)cc2C)nc2ccc(OC)cc12`, the values for the growth inhibition in assay [1] and in assay [4] were 100% (active) and 99% (active), respectively. The inhibition in assay [2] is -2%; in assay [3] it was -3%. In addition, the result in assay [5], in assay [6], in assay [7] and in assay [8] was inactive.
Regarding `CC[C@H]1CN2CC[C@@H]1C[C@H]2[C@H](O)c1cc(-c2c(C)noc2C)nc2ccc(OC)cc12`, the growth inhibition was 98% (active) in assay [1] and 100% (active) in assay [4]. The inhibition in assay [2] was 4%; in assay [3], -1%. The result in assay [5], in assay [6], in assay [7] and in assay [8] was inactive.
